These results are taken from PubChem BioAssay (Tox21).

Assay [1] in a line: qHTS assay to identify small molecule antagonists of the thyroid receptor (TR) signaling pathway - cell viability counter screen (AID 743064). Also: nearly all actives have a fitted effect of over 50% in size. The essentials:
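GH3.TRE-Luc cells, 4 h pre-plating; cpd + T3 1 nM final; 37 °C 23.5 h; CellTiter-Fluor 30 min; fluorescence read.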
On the technique in general: In qHTS, concentration-response curves come from the screen itself.

The nature of assay [2]: qHTS assay to identify small molecule antagonists of the thyroid receptor (TR) signaling pathway (AID 743065). Also: series mostly up to about 70 µM; nearly all actives have a fitted effect of over 55% in size. The essentials: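 Antagonism measured as loss of luciferase signal in GH3 cells stably carrying a TRE-luciferase reporter, co-treated with compound and T3 (1 nM final) for 23.5 h at 37 C. Viability was read in the same well by CellTiter-Fluor.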
The subject of assay [3] is thyroid hormone receptor (rat, GH3 cells). Nature of the assay: qHTS assay to identify small molecule agonists of the thyroid receptor (TR) signaling pathway (AID 743066; calls by dose curve).
Assay [4] in a line: qHTS assay to identify small molecule antagonists of the estrogen receptor alpha (ER-alpha) signaling pathway using the BG1 cell line - cell viability counter screen (AID 743081).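 Also: compound given together with 17beta-estradiol as the ER stimulus; series mostly up to about 70 µM; nearly all actives have a fitted effect of over 45% in size.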
In another assay the target is Aromatase (Homo sapiens) (UniProt P11511). Nature of the assay: qHTS assay to identify aromatase inhibitors (AID 743083). Also: series mostly up to about 70 µM; nearly all actives have a fitted effect of over 55% in size.
Aromatase (Homo sapiens), sequence (P11511 whole entry, looked up): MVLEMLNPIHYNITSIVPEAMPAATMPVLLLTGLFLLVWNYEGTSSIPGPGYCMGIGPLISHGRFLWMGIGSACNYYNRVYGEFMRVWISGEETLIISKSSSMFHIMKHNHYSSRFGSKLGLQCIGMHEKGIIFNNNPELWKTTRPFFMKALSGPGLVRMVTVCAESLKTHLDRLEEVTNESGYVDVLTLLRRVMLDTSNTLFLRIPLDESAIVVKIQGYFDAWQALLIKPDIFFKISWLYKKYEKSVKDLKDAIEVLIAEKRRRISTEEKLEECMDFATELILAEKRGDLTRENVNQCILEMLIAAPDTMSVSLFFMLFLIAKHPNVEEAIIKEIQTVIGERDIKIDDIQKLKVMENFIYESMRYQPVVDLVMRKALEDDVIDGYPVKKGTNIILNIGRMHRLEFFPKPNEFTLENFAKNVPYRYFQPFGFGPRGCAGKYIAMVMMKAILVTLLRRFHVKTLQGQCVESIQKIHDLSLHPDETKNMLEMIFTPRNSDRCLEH
Assay [5] can be described thus: qHTS assay to identify small molecule antagonists of the estrogen receptor alpha (ER-alpha) signaling pathway - cell viability counter screen (AID 743074; calls by dose curve; also: nearly all actives have a fitted effect of over 45% in size).
Assay [6] addresses Estrogen receptor (Homo sapiens) (UniProt P03372). Description: qHTS assay to identify small molecule antagonists of the estrogen receptor alpha (ER-alpha) signaling pathway (AID 743069; active = well fitted curve in the direction sought with a large enough effect in the signal ratio in the repeat runs, not every such curve was filed as active; the % refers to the signal ratio). Put shortly:
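Fluorescence intensity from a beta-lactamase FRET substrate served as the read-out. Cells: HEK293 with stably integrated ER-alpha-UAS-bla reporter. Agonist 17beta-estradiol was co-added with compounds; incubation 18 hr at 37C, substrate 2 hr at room temperature.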

For assay [7] the target is unchanged. Nature of the assay: qHTS assay to identify small molecule agonists of the estrogen receptor alpha (ER-alpha) signaling pathway (AID 743075; calls by dose curve).
Assay [8] can be described thus: qHTS assay to identify small molecule antagonists of the estrogen receptor alpha (ER-alpha) signaling pathway using the BG1 cell line (AID 743080; calls by dose curve;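 also: BG1 cells stimulated with 17beta-estradiol alongside compound; nearly all actives have a fitted effect of over 25% in size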; also: potency is read from the fitted curve at half-maximal effect). Put shortly: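 Luciferase inhibition measured with ONE-Glo after 30 min at RT in BG1Luc4E2 cells given test compounds and 17beta-estradiol for 21.5 h at 37 C; CellTiter-Fluor viability read in the same wells beforehand.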

In assay [9] the target is Estrogen receptor (Homo sapiens) (UniProt P03372). Description: qHTS assay to identify small molecule agonists of the estrogen receptor alpha (ER-alpha) signaling pathway using the BG1 cell line (AID 743079). Also: nearly all actives have a fitted effect of over 20% in size.
Estrogen receptor (Homo sapiens), sequence (P03372 whole entry, looked up): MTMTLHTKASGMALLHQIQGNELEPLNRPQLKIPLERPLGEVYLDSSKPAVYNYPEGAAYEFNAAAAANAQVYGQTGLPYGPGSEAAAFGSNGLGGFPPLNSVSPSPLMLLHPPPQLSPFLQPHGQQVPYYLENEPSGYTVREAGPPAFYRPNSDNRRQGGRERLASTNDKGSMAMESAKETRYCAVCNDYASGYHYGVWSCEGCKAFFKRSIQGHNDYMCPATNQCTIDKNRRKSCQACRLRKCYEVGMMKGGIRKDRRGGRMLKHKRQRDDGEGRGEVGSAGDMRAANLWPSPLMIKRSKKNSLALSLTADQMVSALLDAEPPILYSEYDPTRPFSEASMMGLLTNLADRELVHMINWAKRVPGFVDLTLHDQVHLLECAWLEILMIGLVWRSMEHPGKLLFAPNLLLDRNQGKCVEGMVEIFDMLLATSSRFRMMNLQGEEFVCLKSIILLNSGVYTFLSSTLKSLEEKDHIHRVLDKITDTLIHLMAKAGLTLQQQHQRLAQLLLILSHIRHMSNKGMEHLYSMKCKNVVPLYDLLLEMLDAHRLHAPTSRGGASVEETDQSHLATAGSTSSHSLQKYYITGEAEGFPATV

Inconclusive results are not listed. Values without a mark were called inactive. Active and inactive are the calls of the source. Unless noted, calls follow the shape of the dose curve; as a rule, active = well fitted curve in the direction sought with a large enough effect in the repeat runs; inconclusive = weak or mixed curves; inactive = no such curve, though single readings can be large; an effect the other way counts as inactive or inconclusive.
% is scaled to controls: 0 for no effect and ±100 for the full control effect.

Regarding `C=Cc1ccccn1`, the Potency entry (in assay [1]; in assay [2]; in the assay with Aromatase (Homo sapiens)) was “inactive” throughout. The outcome in assay [3] and in assay [4] was inactive.
Consider `COc1ccc(OC)c(Cl)c1`, for which the Potency result (in [1]; in [2]; in the assay with Aromatase (Homo sapiens)) was “inactive” each time. Besides, the outcome in assay [3], in assay [5] and in assay [4] was inactive.
As to `CCCCCCOc1ccccc1C(N)=O`, the Potency entry (in assay [1]; with Aromatase (Homo sapiens)) was “inactive” throughout. Further, the call in assay [3], in [6], in assay [5], in assay [7] and in assay [4] was inactive. In addition, the Potency in assay [8] is 33.5 µM (active).
For the compound `CC(C(=O)O)c1ccc2c(c1)CC(=O)c1ccccc1S2` (stereo unspecified), the Potency entry (in assay [1]; in assay [9]; in assay [8]; with Aromatase (Homo sapiens)) was “inactive” in each case. Besides, the result in assay [3], in assay [6], in assay [5] and in assay [7] was inactive.
On to `OCCCCC(O)CO` (stereo unspecified), for which the Potency entry (in assay [1]; in [2]; with Aromatase (Homo sapiens)) was “inactive” each time. Further, the call in [5] and in assay [4] was inactive.
Regarding `COc1nccnc1NS(=O)(=O)c1ccc(N)cc1`, the Potency result (in assay [1]; in assay [2]; with Aromatase (Homo sapiens)) was “inactive” each time. For the same compound, the result in [3] and in assay [4] was inactive.
For the compound `CCCCCCCCC1CCC(=O)O1` (stereo unspecified), the Potency result (in assay [1]; in assay [2]; with Aromatase (Homo sapiens)) was “inactive” each time. The compound was classed as inactive in assay [3], in assay [7] and in [4].
On to `CCCCNc1ccc(C(=O)OCCN(C)C)cc1`, for which the Potency result (in assay [1]; with Aromatase (Homo sapiens)) was “inactive” each time. The compound was called inactive in assay [3], in assay [5] and in [4].
On to `COCCOC(=O)C1=C(C)NC(C)=C(C(=O)OC(C)C)C1c1cccc([N+](=O)[O-])c1` (stereo unspecified), for which the Potency entry (in assay [1]; in [9]; in assay [8]; with Aromatase (Homo sapiens)) was “inactive” in each case. The call in assay [3], in assay [5], in assay [7] and in assay [4] was inactive.
For the compound `COC(=O)C1CC(=O)C(C(=O)OC)CC1=O` (stereo unspecified), the activity change, negative = cytotoxic in [1] was 29.4% [at 8.44 µM]. The activity, negative = inhibition is -0.0159% [at 8.44 µM] in assay [2] and 8.29% [at 8.47 µM] with Aromatase (Homo sapiens). In addition, the activation in assay [3] was -0.929% [at 8.08 µM]. Besides, the activity, negative = cytotoxicity in assay [5] is 10.1% [at 6.72 µM].
Turning to `NCCN1CCOCC1`, the Potency entry (in [1]; in [2]; with Aromatase (Homo sapiens)) was “inactive” each time. For the same compound, the call in assay [3] and in [4] was inactive.
